p53 reactivator – mutant p53 re-activation in reporter cells. AID 504706. H1299 p53-A138V BP100-luciferase reporter, luminescence, 24 h. hit rate 0.063% among 320,000. Potency, µM (top dose mostly 92.2 µM), actives largely listed as activators; further: nearly all actives have a fitted effect of over 45% in size
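H1299 (p53-null), stable ts p53-A138V + BP100-Luc; 1000 cells/well, Opti-MEM/10% FBS; cpd 4 pt, 1:5; 24 h, 37 deg C, 5% CO2; detection reagent 10 min RT; luminescence.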
Tb PFK inh – blocks T. brucei phosphofructokinase | O15648 | T. brucei PFK, ADP-Glo luminescence | Potency, µM (titrated, usually from 57.5 µM), hits mostly inhibitors | hit rate 0.17% among 330,000; further: nearly all actives have a fitted effect of over 60% in size
Target sequence (O15648 whole entry, looked up): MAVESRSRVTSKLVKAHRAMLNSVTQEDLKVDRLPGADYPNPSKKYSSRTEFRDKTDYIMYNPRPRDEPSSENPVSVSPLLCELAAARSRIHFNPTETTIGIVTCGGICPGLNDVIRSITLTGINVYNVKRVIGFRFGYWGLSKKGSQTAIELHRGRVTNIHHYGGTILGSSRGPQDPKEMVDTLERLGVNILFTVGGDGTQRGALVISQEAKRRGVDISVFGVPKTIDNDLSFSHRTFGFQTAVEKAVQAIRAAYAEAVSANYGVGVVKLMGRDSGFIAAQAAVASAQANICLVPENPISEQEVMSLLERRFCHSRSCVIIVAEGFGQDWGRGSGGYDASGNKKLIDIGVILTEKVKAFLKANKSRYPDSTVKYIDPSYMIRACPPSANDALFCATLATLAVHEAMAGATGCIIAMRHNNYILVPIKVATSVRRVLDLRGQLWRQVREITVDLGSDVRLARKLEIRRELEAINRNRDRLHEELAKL
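In TEA buffer at pH 8.0 with 5 mM MgCl2, enzyme (1.25 nM) converted F6P (0.5 mM) and ATP (0.1 mM) for 45 min at room temperature. ADP product was read by luciferase luminescence.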
GLS inhibitor – inhibitors of human glutaminase (GLS). GLS enzymatic activity, qHTS titration. O94925. hit rate 0.21% among 410,000. Potency, µM (top dose mostly 45.5 µM), hits mostly inhibitors
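Human kidney-isoform GLS in 45 mM KH2PO4 pH 8.2, 0.02% Tween-20, with compound, started with 1mM L-Glutamine (added stock). Glutamate oxidase/HRP/Amplex red coupled fluorescence read at start and after 30 min at RT.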
USP2a block – inhibitors of human ubiquitin-specific protease USP2a. AID 463254. hit rate 0.01% among 330,000. USP2 core, Ub-CHOP2 coupled fluorogenic reporter, 485/531. Potency, µM (series often up to 38.3 µM), actives largely listed as inhibitors
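Cell-free coupled assay: 10nM USP2 core preincubated 30min RT with compound in Tris-HCl pH 8.0/CaCl2/CHAPS buffer, then 25nM Ub-CHOP2 and 25nM reporter substrate; fluorescence (Ex 485/Em 531) read after 60min RT, normalized to NEM inhibition, concentration-response curves fitted.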
Hits are given with their value; n = inactive; u = inconclusive; x = not tested or not shown. This is a sample that favours compounds with a hit; in the whole collection about 0.39% have one here. The call rests on the fitted dose curve; in most records, active means well fitted curve in the direction sought with a large enough effect; inconclusive means small, poorly fitted or top-dose-only effect, or another doubt; inactive means no such curve, though single readings can be large; an effect the other way counts as inactive or inconclusive.

SMILES	p53 reactivator	Tb PFK inh	GLS inhibitor	USP2a block
Oc1ccc(Nc2nc(-c3ccccc3)nc3ccccc23)cc1	n	n	7.9µM	n
N#Cc1ccc(C(=O)NC2CCCCCCC2)cc1	35µM	n	n	n
Cc1nn(C)c2c1c(-c1ccccc1)cc(=O)n2Cc1ccccc1C#N	x	x	n	x
O=C(CN1CCC(O)CC1)N1c2ccccc2C=Cc2ccccc21	n	n	n	10µM
COc1ccc(NC2CC(=O)N(c3cc([N+](=O)[O-])ccc3C)C2=O)cc1 (stereo not given)	n	n	7.1µM	n
COc1cccc(C(=O)NC2CC3CCCC(C2)N3CC(=O)Nc2ccccc2)c1 (stereo not given)	n	n	6.3µM	n
CC1CCN(CC(=O)N2c3ccccc3CCc3ccccc32)CC1	n	n	n	n
O=C(O)c1c(Cl)c(Cl)c(Cl)c(Cl)c1-c1c2cc(I)c(=O)c(I)c-2oc2c(I)c(O)c(I)cc12	x	x	14µM	x
Cc1ccc(NC(=O)NCc2cccn2C)cc1C	n	n	7.1µM	n
CN(C(=O)C1CCN(S(=O)(=O)c2cccc3nonc23)CC1)C1CCCCC1	n	n	n	n
COC(=O)C1=C(O)C2(C(=O)O)CC(C(=O)OC)=C(O)C(C(=O)O)(C1)C2	n	n	11µM	n
COc1ccc(OC)c(S(=O)(=O)NCCc2sc(C)nc2C)c1	x	x	n	x
Cc1ccc(/C=N/Nc2cc(C)nc(NCc3ccccc3)n2)cc1	n	n	n	n
Cc1ccc(Nc2n[nH]c(C)c2[N+](=O)[O-])cc1C	22µM	n	n	n
Cc1ccc(NC(=O)CC2SC(=O)N(c3ccccc3)C2=O)cc1 (stereo not given)	n	n	11µM	n
Cc1cc(N/N=C/c2ccc(O)cc2)nc(NS(=O)(=O)c2ccccc2)n1	n	u	13µM	n
CN(Cc1ccccc1)C(=O)C1CCN(S(=O)(=O)c2cccc3nonc23)CC1	n	n	10µM	n
COc1ccc(-c2nc3c(C#N)c[nH]n3c2NC2CCCCC2)cc1	x	x	13µM	x
COc1ccc(-c2cc(C#N)nc(NN)n2)cc1	n	n	18µM	n
c1cc(N2CCCCC2)nc(N2CCCCC2)n1	x	x	n	x
O=C(O)CCC(=O)Nc1ccc(Cc2ccc(NC(=O)CCC(=O)O)c(O)c2)cc1O	n	n	1.4µM	n
C/C(NC(=O)c1ccccc1F)=C1\C(=O)C[C@@H]2[C@H]1C2(C)C	13µM	n	n	n
CNC(=O)c1ccccc1Sc1ccc2c(/C=C/c3ccccn3)n[nH]c2c1	x	x	n	x
O=C1Cc2cccc(=O)c(O)c2C(=O)O1	x	x	4µM	x
COc1ccc(OC(=O)c2nc(SCc3ccccc3C)ncc2Cl)cc1	x	x	n	x
SMILES	p53 reactivator	Tb PFK inh	GLS inhibitor	USP2a block
C/C(=N\Nc1ccc(C(=O)O)cc1)c1ccc2c(c1)Nc1ccccc1S2	n	n	18µM	n
COC(=O)c1ccc(NC(=O)c2cc3cc(C)ccc3n2C)cc1	x	x	n	x
COCCN1C(=S)N[C@@H](c2ccccc2)C(C(=O)OC)=C1C	x	n	x	n
O=C(NC1CC(=O)N(c2cccc(F)c2)C1)C1CCCC1 (stereo not given)	x	x	n	x
CC1(C(=O)O)CC(C)(C(=O)O)CC(C)(C(=O)O)C1 (stereo not given)	n	n	n	n
N#Cc1ccccc1Cn1c(=O)n(-c2ccc(F)c(Cl)c2)c(=O)c2sccc21	x	x	n	x
c1ccc(-c2nnc(-c3ccccn3)nc2NC2CCCCC2)cc1	35µM	n	n	n
Cc1cccnc1NC(=O)c1ccc([N+](=O)[O-])o1	11µM	n	n	n
O=C(NCC(c1cccnc1)N1CCc2ccccc2C1)c1ccc(F)c(F)c1 (stereo not given)	x	x	n	x
O=c1c2ccccc2[nH]c2ccc(O)cc12	n	n	5µM	n
Cc1ccc(NC(=O)Cn2nc(N3CCN(c4ccccc4)CC3)ccc2=O)cc1F	x	x	n	x
CCN(CC)c1ccc(/C=N/N2CCOCC2)c(O)c1	u	n	13µM	n
CCCCNc1sc(S(=O)(=O)CCC)nc1S(=O)(=O)c1ccc(C)cc1	x	x	n	x
COCCNc1nc2c(c(=O)n(Cc3ccccc3F)c(=O)n2C)n1C	x	n	16µM	n
Cc1ccc(C)n1-c1ccc(NC(=O)c2ccccc2)cc1	n	n	n	n
Cc1ccc2[nH]c3ccccc3c(=O)c2c1	n	n	n	n
O=C(Nc1nc(-c2ccccn2)cs1)C1CC1	22µM	n	n	n
Cc1ccc(C(=O)N2CC(=O)Nc3ccc(Br)cc3C2c2ccc(F)cc2)cc1C (stereo not given)	x	x	n	x
COc1ccccc1N1C(=O)C2CC(C)=C(C)CC2C1=O (stereo not given)	n	n	n	n
COc1ccc(Cc2nnc(NN)[nH]c2=O)cc1OC	n	n	22µM	n
CCOc1ccc(CC(=O)Nc2ccc3nc(N4CCCCC4)cc(C)c3c2)cc1OCC	x	x	n	x
Cc1ccc(OCc2nc(-c3ccc(C(=O)N4CCN(c5cc(Cl)ccc5C)CC4)cc3)oc2C)cc1	x	x	n	x
COc1ccc(Cl)cc1NC(=O)c1c(NCc2cccnc2)sc2c1CCC(C)C2 (stereo not given)	x	x	n	x
CCOc1ccccc1C(=O)NCC(c1ccc(N(C)C)cc1)N1CCc2ccccc21 (stereo not given)	x	x	n	x
O=C1c2ccccc2C(=O)N1/N=C/c1ccc(O)c(O)c1	n	n	2.5µM	n
SMILES	p53 reactivator	Tb PFK inh	GLS inhibitor	USP2a block
O=C1c2cc(CO)cc(O)c2C(=O)c2c(O[C@@H]3OC(CO)[C@@H](O)[C@@H](O)[C@@H]3O)cccc21 (stereo not given in full)	x	x	n	x
Cn1c(NCCO)nc2c1c(=O)n(Cc1ccccc1Cl)c(=O)n2C	x	x	5µM	x
Cc1c(C(=O)Nc2nnc(C3CC3)s2)oc2ccccc12	5µM	n	n	n
COc1ccccc1Cc1nc2ccccc2nc1SCC(=O)N(C)c1ccc(F)cc1	x	x	n	x
COc1ccccc1Cn1c(=S)[nH]c2cc(C(=O)NCCN(C)C)ccc2c1=O	n	n	10µM	n
CNc1nc(-c2ccccn2)nnc1-c1ccccc1	u	n	n	n
Cc1cc(C)c(S(=O)(=O)c2cccc(Cl)c2)c(Cl)n1	n	n	n	n
O=C(NCCc1ccc(Cl)cc1)C(=O)NCC(c1cccs1)S(=O)(=O)c1cccs1 (stereo not given)	x	x	n	x
CCOC(=O)C1C(c2ccccc2)NC(=S)NC1(C)O (stereo not given)	n	n	2.8µM	n
O=C(Nc1ccc(Br)cc1)C1CCN(c2ncccn2)CC1	x	x	n	x
CCN1CCN(C(=O)c2ccc3c(=O)n(Cc4ccccc4OC)c(=S)[nH]c3c2)CC1	n	n	11µM	n
COc1ccc(Nc2ccccc2NC(=O)c2ccccc2Br)cc1	n	n	10µM	n
O=C(Nc1ccc(Cc2ccc(NC(=O)C3CC3)c(O)c2)cc1O)C1CC1	n	n	n	n
FC(F)(F)C1=Nc2cccc3cccc(c23)N1	n	n	u	10µM
Cc1ccc(C(=O)c2oc3ccccc3c2NC(=O)c2cc(-c3ccccc3)on2)cc1	x	x	n	x

Assay outcomes: PubChem BioAssay, National Center for Advancing Translational Sciences (NCATS)
